Laboratory results taken from PubChem BioAssay (NCI).
This is part of a sample that, as a whole, favours compounds with a hit. Of some 83,000 tested, about 20% had one in any assay.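 Testing used 96-well plates and a 48-hour single-concentration exposure. Example: -40 means 40% of the starting cells died.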 Values without a mark were called inactive. The source made the active and inactive calls. Rule for the calls: active = growth percent below 10; inactive = the rest.

Legend:
Test in all cases: NCI-60 one-dose screen, 48 h (100 = growth as untreated, 0 = no growth, -100 = all killed)
Conditions in all cases: 10 µM unless noted
[1] = tested on: NCI-H23 lung
[2] = tested on: NCI-H226 lung
[3] = tested on: NCI-H322M lung
[4] = tested on: HOP-62 NSCLC
[5] = tested on: NCI-H460 lung
[6] = tested on: HOP-92 NSCLC
[7] = tested on: NCI-H522 lung
[8] = tested on: A549/ATCC NSCLC
[9] = tested on: 786-0 renal
[10] = tested on: COLO 205 colon

Structure (SMILES) | growth [1] | growth [2] | growth [3] | growth [4] | growth [5] | growth [6] | growth [7] | growth [8] | growth [9] | growth [10]
NC(=S)N/N=C(/CCN1CCCC1)CC(C1=C(O)C2=CCCCC2OC1=O)c1ccccc1 (stereo not given) | 72.8% | 85.7% | 85.7% | 79.1% | 101% | 68.3% | 80.1% | 99.4% | 105% | 102%
Cc1cc(N/N=C/c2nc(-c3ccc(Br)cc3)oc2C)c2cc(Cl)ccc2n1 | 101% | 84.7% | 91.9% | 107% | 12.8% | 72% | 76.5% | 65.5% | 34.1% | 104%
C/C(=C\c1ccc(OCC(=O)O)c(Cl)c1Cl)[N+](=O)[O-] | 93.2% | 110% | 134% | 100% | 110% | 104% | 83.4% | 93.8% | 117% | 112%
CC(=O)Nc1scc[n+]1Cc1ccccc1 | 88% | 106% | 131% | 105% | 112% | 99.2% | 103% | 104% | 102% | 111%
C=C1CCC[C@]2(C)CCC[C@H](C)[C@@H](OC(C)=O)[C@@H]3OC(=O)C(=C)[C@@H]3C[C@H]1O2 | 74.5% | 78.6% | 99% | 99.9% | 74.7% | 24% | -6.33% (active) | 83.3% | 91.3% | 103%
CN1C(=O)N(C)C2C1NN=c1s/c(=C\C=C\c3ccccc3)c(=O)n12 (stereo not given) | 64.3% | 61.9% | 68.4% | 67.3% | 23.3% | 63.9% | 38.7% | 52.7% | 71.3% | 42.1%
CC1=C(C#N)C(=O)NC(C)C1 (stereo not given) | 92.8% | 111% | 106% | 99.4% | 107% | 83.1% | 107% | 95.3% | 97.6% | 108%
Cn1c(=O)cc(NC(=O)CN2CCN(c3cc4c(cc3F)c(=O)c(C(=O)O)cn4C3CC3)CC2)[nH]c1=O | 99.9% | 95.5% | 102% | 98.9% | 105% | 99.8% | 91.7% | 98.8% | 102% | 106%
C=C[C@@H]1C[C@@H]2Cc3c(C)cc(C)cc3N1O2 | 95% | 95.5% | 91.9% | 91.2% | 99.8% | 45.6% | 99.2% | 95.1% | 105% | 100%
COc1cc(C2CC(c3ccc4c(c3)OCO4)=NN2C(C)=O)cc(OC)c1OC (stereo not given) | 44.3% | 52.4% | -12.9% (active) | 35.5% | 10.7% | 74.6% | -29.8% (active) | 36% | 42.1% | -12.8% (active)
COc1cccc(/C=C/C(=O)Nc2cc(OC)c3c(c2)OCO3)c1 | 97.1% | 99.2% | 102% | 99.7% | 100% | 86.5% | 87.4% | 98.3% | 91.3% | 109%
CCCCN(CCCC)c1ccc(C(=N)c2ccc(N(CCCC)CCCC)cc2)cc1 | -77% (active) | -90.7% (active) | 11.9% | -96.8% (active) | -85.9% (active) | -83% (active) | -87% (active) | -86.6% (active) | -91.2% (active) | -96.2% (active)
COc1cc(NC(N)=NCCC(C)(C)c2ccc(C(F)(F)F)cc2)ncc1C#N | 6.42% (active) | 55.5% | 36.1% | 54.5% | 6.06% (active) | -3.76% (active) | 16.8% | 27.2% | 36% | -83.6% (active)
C=C(C)[C@@H]1C[C@@H]2Cc3cc(Cl)ccc3N1O2 | 99.8% | 101% | 111% | 93.4% | 102% | 25.2% | 116% | 95.4% | 102% | 105%
COc1ccc(-c2cc3c(OC)c(OC)c(OC)cc3oc2=O)cc1 | 59.1% | 83.1% | 77% | 50.4% | 13.8% | 30.6% | -11.7% (active) | 47.7% | 57.2% | 31.5%
O=C1/C(=C/c2ccc(Cl)cc2)CN(Cc2cn(CCNc3ccnc4cc(Cl)ccc34)nn2)C/C1=C\c1ccc(Cl)cc1 | -71.3% (active) | -70.6% (active) | -87% (active) | -100% (active) | -78.6% (active) | -75% (active) | -99.4% (active) | -85.1% (active) | -88.7% (active) | -100% (active)
Cc1ccc(-c2nc(C(Cl)Cl)n3nc(-c4ccccc4)cc3n2)cc1 | 47.3% | 88% | 83.3% | 3.61% (active) | 15.5% | -8.47% (active) | 100% | 12% | 17.8% | 6.05% (active)
CCn1c2ccccc2c2cc(NC(=O)Nc3ccc([N+](=O)[O-])cc3C)ccc21 | 41.5% | 74.9% | 77.8% | 49.4% | 19.5% | 57.9% | 9.7% (active) | 31.5% | 38.9% | 29.9%
COc1c2occc2c(OC)c2c(=O)c(-c3cc(-c4ccc(F)cc4)c(C#N)c(N)n3)c(C)oc12 | 36.1% | 72.1% | 40.3% | 27.9% | 24.9% | 30.6% | 49.4% | 25.2% | 51.2% | 27.2%
COc1cccc(CC(C)=C(c2ccc(OCCN3CCCCC3)cc2)c2ccc(OCCN3CCCCC3)cc2)c1 | 58% | 79.8% | 0.584% (active) | 31.1% | -73.3% (active) | -4.48% (active) | -75% (active) | 2.38% (active) | -83.7% (active) | -81.2% (active)
COc1ccc2c(c1)[nH]c(=O)c1c3cc(C)c(C)cc3cn21 | 51.4% | 37% | -25.1% (active) | -27.8% (active) | -16.4% (active) | -41.7% (active) | -55.8% (active) | -4.9% (active) | 30.9% | -48% (active)
COc1cc(-c2nn(-c3cccc(NC(=O)c4ccc(Cl)c(C(F)(F)F)c4)c3)cc2-c2ccncc2)ccc1Cl | 58.9% | 56.3% | 84.9% | 53% | 25.3% | 22.5% | 1.5% (active) | 23.3% | 59.5% | 69.4%
CC(C)CC1NC(C)(C)CO1 (stereo not given) | 105% | 107% | 121% | 95.9% | 107% | 98% | 89.8% | 103% | 109% | 108%
CCOC(=O)C1C(=O)C=C(c2ccc(OC)cc2)CC1c1sc(N(C)Cc2ccccc2)nc1Cl (stereo not given) | 77.7% | 82.6% | 76.1% | 81.6% | 82.8% | 29.8% | 68.7% | 82% | 84.6% | 108%
O=C(Nc1cccc(-n2cc(-c3ccncc3)c(-c3ccc(Cl)c(O)c3)n2)c1)Nc1cc(C(F)(F)F)cc(C(F)(F)F)c1 | -7.93% (active) | 1.17% (active) | 5.11% (active) | -86.1% (active) | -55.7% (active) | -45.8% (active) | -50.1% (active) | -32.4% (active) | -46.8% (active) | -97.3% (active)
COc1cc(/C=C/C(=O)c2ccc(Nc3ncnc4cc(OC)c(OC)cc34)cc2)cc(OC)c1 | 94.7% | 113% | 105% | 116% | 109% | 76.4% | 92.4% | 84.9% | 92.3% | 117%
COc1ccc(-c2ccc(C)n2-c2ccc(-c3nc4ccccc4s3)cc2)cc1 | 81.4% | 85.2% | 98.2% | 87.6% | 88.8% | 86.2% | 89.4% | 85.6% | 100% | 94%
